Records with an inconclusive call do not appear. A call without a number means that no potency is given here. Activity calls are given as the source filed them. The call rests on the fitted dose curve; in most records, active means well fitted activation curve with a large enough effect; inconclusive means small, poorly fitted or top-dose-only effect; inactive means no such curve, though single readings can be large or run the other way.
Assay: qHTS Assay for Rab9 Promoter Activators: Initial hit validation from the primary screen
Procedure, shortened: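 Luciferase signal, read 10 min after Amplite reagent, reports Rab9 promoter activation. Compounds in DMSO were applied for 24 h at 37C to Rab9-luciferase Huh7 cells, pre-incubated 2 h in reduced-serum medium with 10% FBS.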
Potency means the concentration at half of the fitted maximal effect.

**Q.** With Cc1nc(-c2ccc(S(=O)(=O)Oc3ccc(Cl)cc3Cl)s2)cs1 as the molecule, how does the Potency read?
**A.** inactive

**Q.** With O=C(COc1ccccc1F)Nc1ccc(-c2nc3ccccc3s2)cc1 as the molecule, how does the Potency read?
**A.** 223 nM (active)

**Q.** Which Potency does the source give for COc1ccc([N+](=O)[O-])cc1COc1ccc2c(-c3ccccc3)cc(=O)oc2c1 here?
**A.** inactive

**Q.** With CC1CCc2sc(C(=O)NNC(=S)NC3CC3)cc2C1 (centres undefined) as the molecule, how does the Potency read?
**A.** 19900 nM (active)

**Q.** With O=C(/C=C/c1ccco1)NCC1OCCc2ccccc21 (centres undefined) as the molecule, how does the Potency read?
**A.** inactive

**Q.** For O=C(CSc1nnc(-c2ccc([N+](=O)[O-])cc2)o1)Nc1ccccn1, which Potency is on record?
**A.** 560 nM (active)

**Q.** With CCCN(CCC)CCCNC(=O)c1cc2cc3ccc(Cl)cc3nc2o1 as the molecule, how does the Potency read?
**A.** inactive

**Q.** With O=C(N/N=C/c1ccc(-c2ccc(Br)cc2)o1)c1ccc2c(c1)OCO2 as the molecule, how does the Potency read?
**A.** inactive

**Q.** For COc1cccc(NC(=O)CN2C(=O)CSc3ccc(S(=O)(=O)N4CCC(C)CC4)cc32)c1, which Potency is on record?
**A.** inactive

**Q.** Which Potency does the source give for O=C(O)C1=CC[C@@H](c2ccc(Cl)cc2)N(S(=O)(=O)c2ccc(Cl)cc2)[C@H]1c1ccccc1 here?
**A.** inactive

**Q.** For O=C(CCCN1C(=O)C(c2ccccc2)Oc2cccnc21)Nc1ccccc1Cl (centres undefined), which Potency is on record?
**A.** inactive

**Q.** With COc1cccc(C2Nc3ccccc3NC3=C2C(=O)CC(C)(C)C3)c1 (centres undefined) as the molecule, how does the Potency read?
**A.** inactive

**Q.** Which Potency does the source give for CCOC(=O)C1(Cc2cccc(Cl)c2)CCCN(C(=O)CCSC)C1 (centres undefined) here?
**A.** inactive

**Q.** For O=C(c1cccc(Oc2ccc([N+](=O)[O-])cc2)c1)N1CCOCC1, which Potency is on record?
**A.** inactive

**Q.** For CC(C)CC(=O)N1CCN(c2ccc(NC(=O)c3ccco3)cc2)CC1, which Potency is on record?
**A.** inactive

**Q.** For Fc1ccc(-c2nc3nc4ccccc4nc3n2Cc2ccco2)cc1, which Potency is on record?
**A.** inactive

**Q.** With COc1ccc(NC(=S)NNC(=O)c2cccs2)cc1 as the molecule, how does the Potency read?
**A.** 31500 nM (active)

**Q.** For CCOC(=O)CSc1nc2cc3c(cc2cc1C#N)OCO3, which Potency is on record?
**A.** 888 nM (active)

**Q.** Which Potency does the source give for Cc1csc(NC(=O)CSc2nnc(-c3ccncc3)o2)n1 here?
**A.** 25000 nM (active)

**Q.** For Cc1ccc(C(=O)Nc2nnc(S(=O)(=O)N3CCOCC3)s2)cc1, which Potency is on record?
**A.** inactive

**Q.** For CC1(C)CC(=O)c2c(O)c(-c3ccccc3)c(=O)n(-c3ccccc3)c2C1, which Potency is on record?
**A.** inactive

**Q.** For COc1ccc(NC(=O)CSc2ccc([N+](=O)[O-])cc2)cc1S(=O)(=O)N1CCOCC1, which Potency is on record?
**A.** inactive

**Q.** For COc1ccccc1OCCCC(=O)NCc1ccco1, which Potency is on record?
**A.** inactive

**Q.** With COc1cccc(C(C(=O)NC2CCCC2)N(CCC(C)C)C(=O)CCC(=O)Nc2cc(C)on2)c1 (centres undefined) as the molecule, how does the Potency read?
**A.** inactive

**Q.** Which Potency does the source give for COc1ccc(C)cc1N(C(=O)CNC(=O)c1ccco1)C(C(=O)NC1CCCC1)c1cccnc1 (centres undefined) here?
**A.** inactive

**Q.** For COc1ccc(C(c2nnnn2CCc2ccccc2)N2CCN(C3CCCC3)CC2)cc1 (centres undefined), which Potency is on record?
**A.** inactive

**Q.** With COc1ccc(-c2csc(N(CCCN(C)C)C(=O)c3ccccc3C)n2)cc1 as the molecule, how does the Potency read?
**A.** inactive

**Q.** With CC(=O)[C@@H]1[C@@H](C(=O)c2ccc(C)cc2)[C@]2(C(=O)Nc3ccccc32)[C@H]2C=Cc3cc(F)ccc3N12 as the molecule, how does the Potency read?
**A.** inactive

**Q.** For CC1=C(C(=O)OC2CCCC(C)C2)C(c2ccccc2)NC(=O)N1 (centres undefined), which Potency is on record?
**A.** inactive

**Q.** Which Potency does the source give for CCCOP(=O)(c1ccc(N(C)C)cc1)C(O)c1cccnc1 (centres undefined) here?
**A.** inactive

**Q.** For O=C(CCN1C(=O)c2ccccc2C1=O)Nc1ccc(-c2nc3ccccc3s2)cc1, which Potency is on record?
**A.** 281 nM (active)

**Q.** Which Potency does the source give for COCc1cc(C)nc(N/N=C/c2ccc(-c3ccc(Cl)cc3[N+](=O)[O-])o2)c1C#N here?
**A.** inactive

**Q.** With Cc1cccc(NC(=O)CSc2nc3ccccc3o2)c1 as the molecule, how does the Potency read?
**A.** inactive

**Q.** With Cn1c(CCN2CCN(c3ccccc3)CC2)nc2cc(NC(=O)c3ccco3)ccc21 as the molecule, how does the Potency read?
**A.** inactive

— PubChem BioAssay AID493200 (National Center for Advancing Translational Sciences (NCATS), 2011)
